# PubChem BioAssay AID1239 (SRMLSC, 2008)
# About 3,100 (1.6%) of roughly 190,000 compounds were called active. The sample holds actives, similar compounds and a random draw of the others, so the mix is not that of the screen. A number with no mark means an inactive call. No stated cut-off is given here; in the data, active means fold change above about 3.3; inconclusive means no clear call, values can overlap the other calls; inactive means below that.
# Assay: NF-kB upregulation, human neuronal cells – cell-based, HTS, primary screen (AID 1239)
# Conditions: NF-kB reporter expression, at 12.5 µM, active compounds read high
row,Compound,fold change
1,Cc1nn(-c2ccc([N+](=O)[O-])cc2)c(N)c1-c1ccccc1,6.64 (active)
2,O=C(N/N=C/c1ccc(OCC2COCCO2)cc1)c1ccc(Br)cc1 (configuration not stated),0.81
3,COc1cc(-c2nc(-c3ccncc3)no2)cc(OC)c1OC,0.54
4,COc1cc(/C=N/O)ccc1OCc1ccc([N+](=O)[O-])cc1,6.35 (active)
5,O=c1nc(N/N=C/c2ccco2)cn[nH]1,1.22
6,O=C1c2ccccc2C(=O)N1CCC(O)C[N+](=O)[O-] (configuration not stated),0.98
7,O=C(NC(=S)Nc1cccc(-c2ccc(CO)o2)c1)c1cccs1,10.1 (active)
8,CN(C)CCOCCOc1ccc(Cl)c2ccccc12,0.97
9,COc1ccc(-c2nc(-c3ccccc3)no2)c(OC)c1,1.5
10,Cc1ccc(S(=O)(=O)N(C)C)cc1NC(=O)c1ccccc1Br,1.05
11,CC(C)C(=O)Nc1ccc2c(c1)oc1ccccc12,4.71 (active)
12,C=C(C)CNC(=S)N/N=C/c1ccccc1OCC(=O)O,1.35
13,O=C(O)c1ccc(NC(=O)C2CCCCC2)cc1,1.04
14,Cc1ccc(N=Cc2c(O)n(-c3nccs3)c(=O)c3ccccc23)c(C)c1,1.01
15,CC(=O)Nc1ccc(CN2CCN(Cc3ccc(F)c(F)c3)C(CCO)C2)cc1 (configuration not stated),1.18
16,NC(=O)N1CCc2ccccc21,1.08
17,CC(=O)c1sc(NC(=O)c2cccc3ccccc23)nc1C,0.7
18,Cn1nnc2cc(C(=O)NCCC3=CCCCC3)ccc21,3.75 (active)
19,Cc1ccc(NC(=O)Nc2ccc3oc(C)nc3c2)cc1,5.03 (active)
20,Cc1ccccc1NCC(=O)N/N=C\c1ccc([N+](=O)[O-])s1,0.63
21,CCOC(=O)c1ccc(NC2Nc3cc(C)nn3S2)cc1 (configuration not stated),1.14
22,c1ccc(-n2ncc3c(N4CCCC4)ncnc32)cc1,5.1 (active)

row,Compound,fold change
1,c1ccc(Nc2nc(-c3ccncc3)cs2)nc1,7.4 (active)
2,COC(=O)c1ccc(NC(=O)c2ccco2)cc1,2.51
3,CC(=O)Nc1cccc(-c2cnc3ccccc3n2)c1,2.74
4,COc1ccc(OC)c(/C=C/C(=O)OCC(=O)Nc2ccc3c(c2)OCCO3)c1,1
5,CCCn1c(NC(=O)C23CC4CC(CC(O)(C4)C2)C3)nc2ccccc21,0.92
6,O=C(NCc1ccccc1)[C@H]1C[C@@H]1[C@H](NP(=O)(c1ccccc1)c1ccccc1)c1ccccc1,0.77
7,Cc1cc(C)c2nc(NC(=O)C3CCCO3)sc2c1 (configuration not stated),6.22 (active)
8,CCn1c(N)c(Br)c(=O)[nH]c1=O,0.94
9,CN(C)C(CNC(=O)c1cccc(C#N)c1)c1ccco1 (configuration not stated),1.15
10,CC(=O)Nc1ccc(-c2csc(NC(=O)Nc3ccccc3)n2)cc1,1.32
11,Cc1ccc(NC(=O)c2csc3c2CCCC3)cc1,1.12
12,Cc1csc(=Nc2ccccc2)n1CCO,1.05
13,O=C(Cc1ccc([N+](=O)[O-])cc1)N/N=C/c1ccco1,1.05
14,CC1CN(CCOc2ccccc2[N+](=O)[O-])CC(C)O1 (configuration not stated),1.22
15,O=C(Nc1ccc(Oc2ccccc2)cc1)c1ccco1,4.89 (active)
16,COc1cc(NC(=O)c2cccs2)ccc1NC(=O)c1ccccc1Cl,0.87
17,O=C(NCCc1ccccc1)c1ccc(OCCOc2ccccc2)cc1,1.27
18,Cc1ccc(-c2nc3ccccc3[nH]2)cc1NC(=O)c1sc2ccccc2c1Cl,0.76
19,O=C(Nc1cccc(-c2nc3ncccc3o2)c1)c1ccco1,0.74
20,Cc1ccc(S(=O)(=O)/N=C(\N)c2ccc(F)cc2)cc1,1.11
21,CC(CNC(=O)c1ccc(N)cc1)NC(=O)c1ccc(N)cc1 (configuration not stated),1.46
22,CCN1CCN(CC(=O)Nc2sc3c(c2C#N)CCC3)CC1,1.03

row,Compound,fold change
1,O=C(O)c1ccc(N/N=C/c2cn(-c3ccccc3)nc2-c2cccs2)cc1,6.86 (active)
2,CCOc1ccc2nc(Nc3nc4ccc(NC(C)=O)cc4s3)sc2c1,0.85
3,COc1ccc(N2CCN(C(=O)/C(C#N)=C/c3ccccc3)CC2)cc1,0.72
4,Cc1cc(NC(=O)CSCc2ccccc2C)no1,1.25
5,CC(C)N1CCC(=NNc2ccc([N+](=O)[O-])cc2S(=O)(=O)N2CCOCC2)CC1,1.19
6,O=C(c1cc(-c2cccs2)on1)N1CCCCC1,5.06 (active)
7,CCc1ccc2oc(-c3ccc(N)cc3)nc2c1,5.55 (active)
8,CCCOc1ccc(C(=O)NCCc2ccccc2)cc1,6.46 (active)
9,CCOc1ccc(Nc2nc(Cl)nc(N3CCN(c4ccc(OC)cc4)CC3)n2)cc1,0.61
10,O=C(OCc1ccc(Br)cc1)c1cccc(-c2nnc(-c3ccccc3)o2)c1,1.7
11,COc1ccccc1C1C2=C(COC2=O)Nc2cc3c(cc21)OCO3 (configuration not stated),1.19
12,O=C(COc1ccc(NC(=O)c2ccccc2[N+](=O)[O-])cc1)c1ccc(F)cc1,1.07
13,Nc1nc(NCCCN2CCOCC2)nc(Nc2ccccc2)c1[N+](=O)[O-],0.82
14,Cc1nc2ccc(NC(=O)C(F)(F)F)cc2o1,0.91
15,Cc1ccc(-n2c(C)cc(C(=O)CN3C(=O)C(=O)N(C4CCCC4)C3=O)c2C)cc1,0.71
16,CN1CCN(/N=C2/C(=O)Nc3ccc([N+](=O)[O-])cc32)CC1,1.3
17,CC(C)(C)C1CCC(C(=O)Nc2cccnc2)CC1 (configuration not stated),0.97
18,O=C(NCCc1ccccc1)c1ccc(NC2=NC3CS(=O)(=O)CC3S2)cc1 (configuration not stated),1.1
19,COc1ccc(-c2csc(Nc3ccccn3)n2)cc1,7.56 (active)
20,O=C(NCCOc1ccccc1)c1ccccc1,4.39 (active)
21,CC(C)(C)NC(=O)CN(C(=O)c1ccc(Cl)nc1)c1cccc2ccccc12,0.94
22,O=C1CN(C(=O)CN2C(=O)NC3(CCCCC3)C2=O)c2ccccc2N1,1.43

row,Compound,fold change
1,CCN1CCN(c2ccc([N+](=O)[O-])cc2C(=O)c2ccc(Cl)cc2)CC1,1.37
2,CN(Cc1ccc2nsnc2c1)Cc1nc(Cc2cccc(F)c2)no1,1.05
3,N/C(=N\OC(=O)N1c2ccccc2Sc2ccccc21)c1ccc(Br)cc1,1.29
4,Nc1ccc(C(=O)NCc2ccccc2)cc1,1
5,CC1CCN(S(=O)(=O)c2ccc3ncn(CC(=O)N(C)C4CCCCC4)c(=O)c3c2)CC1,0.79
6,COc1ccc(CCNC(=O)CC2SC(=Nc3cc(C)cc(C)c3)NC2=O)cc1OC (configuration not stated),0.95
7,O=C(O)c1cccc(N=NN2CCCCCC2)c1,5.59 (active)
8,COc1c(Cl)cc(C(=O)Nc2ccc(Cl)cn2)cc1Cl,1.49
9,CNc1nccc(-c2ccc(Cl)cc2)c1C#N,1.47
10,CCOC(=O)CSc1nnc(-c2ccc([N+](=O)[O-])cc2)o1,1.11
11,CSCC(=O)N1CCCC(C(=O)c2cc(F)ccc2F)C1 (configuration not stated),1.18
12,C=CCn1nc(-c2ccccc2)c2c(C)onc2c1=O,1.1
13,O=C(Nc1ccn(Cc2ccccc2)n1)c1n[nH]c([N+](=O)[O-])c1Cl,3.79 (active)
14,COc1ccc(-c2noc(-c3ccc(C)cc3)n2)cc1,5.86 (active)
15,CSc1ccccc1C(=O)NCc1ccccc1,1.09
16,COc1cc(OC)cc(C(=O)OCC(=O)Nc2ccc(F)cc2F)c1,1.18
17,O=C(CSc1cccc[n+]1[O-])c1ccc(Cl)cc1,1.21
18,CCOc1ccc2nc(C(=O)N3CCCC(C)C3)sc2c1 (configuration not stated),8.66 (active)
19,O=C(N/N=C/c1ccc2c(c1)OCO2)C(=O)N1CCCC1,1.4
20,Cc1cccc(-n2c(O)c(C=Nc3ccccc3N)c(=O)[nH]c2=O)c1,4.16 (active)
21,CC(=O)Nc1ccc(NC(=O)C(C)n2c3ccccc3c3nc(=O)cc(C)n32)cc1 (configuration not stated),1.25
22,NC(N)=Nc1nc2ccc(Br)cc2c(=O)[nH]1,3.87 (active)

row,Compound,fold change
1,COc1ccccc1N1CC(O)=C(c2nc3ccccc3s2)C1=N,0.59
2,Cc1ccc(NC(=S)Nc2ncccc2C)c(C)c1,3.74 (active)
3,OCC(O)CN(c1ccccc1)c1ccccc1 (configuration not stated),1.39
4,COC(=O)C1=CN(Cc2ccc(OC)c(OC)c2)C=C(C(=O)OC)C1c1cccs1,0.73
5,COc1ccc(C2=NN(c3nc4ccccc4s3)C(=O)C2)cc1,1.02
6,O=C(Cc1cccc2ccccc12)Nc1ccc2oc(-c3ccccc3)nc2c1,1.24
7,Cn1c(N)c(C(=O)COC(=O)/C=C/c2ccc(OC(F)F)cc2)c(=O)n(C)c1=O,1.25
8,Cc1ccccc1Nc1nc(N)nc(CSc2nnc3ccccn23)n1,1.69
9,O=c1[nH]c(CN2CCOCC2)nc2cc(Cl)ccc12,1.04
10,CC(C)(C)NS(=O)(=O)c1ccc(NC(=O)NC2CCCCC2)cc1,0.89
11,NC(=O)Cn1nc([N+](=O)[O-])nc1Oc1ccc(Br)cc1,0.99
12,COc1ccc(-c2cn3cccnc3n2)cc1,2.19
13,Cc1cc(Cl)ccc1OCCCC(=O)NCc1ccccn1,1.09
14,O=C(/C=C/c1ccccc1)c1ccoc1,0.94
15,CCC1C/C(=C/c2cccs2)C(=O)/C(=C/c2cccs2)C1 (configuration not stated),1.07
16,CN(C)CCCN1C(=O)CSC1c1ccc([N+](=O)[O-])cc1 (configuration not stated),1.03
17,Cc1ccc(-c2nnc(-c3ccc(NC(=O)c4cccs4)cc3)o2)cc1,1.45
18,CC(=O)Nc1cc2ccc(OC(C)=O)cc2oc1=O,1.34
19,COc1ccc(C2COC(=O)C2=N)c(NC(=O)c2ccccc2)c1 (configuration not stated),1.02
